# Data: the OligoGym collection
# Molecular target: ZNF32
# Assay: pooled miR-30 sensor sort-seq; sequence = guide strand
# Conditions: shRNA
# Further: reference of the scale not given here.
row,Sequence,sensor-assay potency score (higher = more potent)
1,TTGAAGAACGCTACATTCTGGG,0.82
2,TTAGACTACCTTTTTGCCGGAA,-0.355
3,TAGTGTCTTCGAATCTGGGGAT,-0.0716
4,TTGAGGATCCTGTAGCCTCAGA,-1.2
5,TCTTCCATGACAGTCCAGCAGG,-1.26
6,TCTTCCTGTAGTGTCTTCGAAT,-1.44
7,TTGATGTGTAACAAGATTGCCT,0.254
8,ATATCTTCCATGACAGTCCAGC,-0.761
9,TATCCCAGCTTGAGGATCCTGT,-0.615
10,TAACGTTAGACTACCTTTTTGC,-0.0672
11,TGAATCTTCCTGTAGTGTCTTC,-0.275
12,TGTAGTGTCTTCGAATCTGGGG,0.479

# Molecular target: ZNF343
# Assay: as above
# Conditions: shRNA
row,Sequence,sensor-assay potency score (higher = more potent)
1,TTGACTTCTGGCTAAAACCTCG,-0.583
2,TTGATGAGATCTGAGTTCTGGC,0.144
3,TTGACTTATGACTAAAGCCTCG,-0.75
4,TTTGATGAGATCTGAGTTCTGG,0.519
5,TTGACTTGTCACAAAAGCCTCG,-0.0132
6,TAGAAGGCAAGCCTTTCGCTTT,-0.611
7,TTGAGGATGGACTTACTTCTAA,-0.709
8,TACATGTTGACTGAGGAACTGC,-0.356
9,TTTGACTTATGACTAAAGCCTC,-0.874
10,ATAGTCTCTACATTTTCCCCAT,-0.495
11,TTTCGCTTTATGATTTTGGGTC,-0.0502
12,TATCATTAGAAGGCAAGCCTTT,-0.78

# Molecular target: ZNF383
# Assay: as above
# Conditions: shRNA
row,Sequence,sensor-assay potency score (higher = more potent)
1,TTCTTTAGAGATAATAACTTGG,-0.196
2,TCTCTGATGTTGAACAAGCTTT,-0.743
3,TAACATGTGAACCACAACTAAA,-1.41
4,TTGAACAAGCTTTGAGCTCTGG,0.42
5,TTGAGCAATAACTAAAGGCCTT,-0.458
6,TTGAATAAATTGTGAGTTCTGA,-0.124
7,TATATTCCAAAACATCTCCAAA,-1.29
8,TAAATTGTGAGTTCTGACTAAA,-0.929
9,TAAGATTTGAGCAATAACTAAA,-1.31
10,TAACTTGGTTTCACACATCGAT,0.203
11,TTCTATTTCATAAACTTCCTTC,-0.0685

# Molecular target: ZNF384
# Assay: as above
# Conditions: shRNA
row,Sequence,sensor-assay potency score (higher = more potent)
1,TTTATCTTTGTTGTGTTGCCGT,0.173
2,TTATCTTTGTTGTGTTGCCGTC,0.0211
3,TTGGACTCTGTGTCCATACTGA,-0.198
4,ATAAGGGTCATTCATCTCGGGC,-1.42
5,TTGTGTTCTCGATCTGACCTGA,0.373
